This is a sample that favours compounds with a hit; in the whole collection about 0.43% have one here.
GAA inhib: qHTS Assay for Inhibitors of Human alpha-Glucosidase as a Potential Chaperone Treatment of Pompe Disease. Lysosomal alpha-glucosidase (Homo sapiens), P10253. purified human GAA, 4-MU-alpha-glucoside fluorescence. Potency, µM (top dose mostly 76.9 µM), inactives show at the highest dose activity change, negative = inhibition, actives largely listed as inhibitors. actives 0.005% (n = 200,000). AID 1466, 2008;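 note: potency is the fitted concentration of half-maximal effect; plate controls were uninhibited enzyme wells for no effect and no-enzyme background for full effect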
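AC50 values come from Hill fits of compound titrations (up to 77 uM) against 4 nM human enzyme. Substrate 4-methylumbelliferyl-alpha-D-pyranoside at 400 uM, pH 5.0 citrate buffer, 20 min room temperature; fluorescence Ex 365/Em 440 after alkaline stop.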
N370S GC mod: qHTS Assay for Inhibitors and Activators of N370S glucocerebrosidase as a Potential Chaperone Treatment of Gaucher Disease; Potency, µM (top dose mostly 59.4 µM), for the others: at the highest dose activity change, negative = inhibition, actives largely listed as inhibitors; Lysosomal acid glucosylceramidase (Homo sapiens), P04062; N370S GC spleen homogenate, 4MU-glucoside fluorescence; actives 0.092% (n = 330,000);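 note: potency is the fitted concentration of half-maximal effect; 0% = full enzyme activity and -100% = no enzyme basal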
GAA glycogen: qHTS Assay for Inhibitors and Activators of Human alpha-Glucosidase Cleavage of Glycogen; AID 2100, 2009; actives 0.38% (n = 300,000); Potency, µM (titrated, usually from 76.4 µM), for the others: at the top dose activity change, negative = inhibition, actives largely listed as inhibitors; recombinant GAA, glycogen substrate, Amplex Red glucose oxidase fluorescence; Lysosomal alpha-glucosidase (Homo sapiens), P10253;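 note: potency is the fitted concentration of half-maximal effect; 0% = full enzyme reaction and -100% = no-enzyme basal signal; the screen sought inhibitors and activators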
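Natural-substrate format: glycogen cleavage by 4 nM human enzyme, glucose read by Amplex Red coupling (Ex 573, Em 610 nm). Normalized to enzyme and no-enzyme controls.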
GLA inh pH 4.5: qHTS Assay for Inhibitors of Human alpha-Galactosidase at pH 4.5; Alpha-galactosidase A (Homo sapiens), P06280; purified enzyme, 4-MU-alpha-Gal fluorescence, pH 4.5; activity change, negative = inhibition, % at 105 µM; 230,000 tested, under 10 active; AID 1467, 2008;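 note: 0% = full activity with enzyme and -100% = basal without enzyme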
Target sequence (P06280 whole entry, looked up): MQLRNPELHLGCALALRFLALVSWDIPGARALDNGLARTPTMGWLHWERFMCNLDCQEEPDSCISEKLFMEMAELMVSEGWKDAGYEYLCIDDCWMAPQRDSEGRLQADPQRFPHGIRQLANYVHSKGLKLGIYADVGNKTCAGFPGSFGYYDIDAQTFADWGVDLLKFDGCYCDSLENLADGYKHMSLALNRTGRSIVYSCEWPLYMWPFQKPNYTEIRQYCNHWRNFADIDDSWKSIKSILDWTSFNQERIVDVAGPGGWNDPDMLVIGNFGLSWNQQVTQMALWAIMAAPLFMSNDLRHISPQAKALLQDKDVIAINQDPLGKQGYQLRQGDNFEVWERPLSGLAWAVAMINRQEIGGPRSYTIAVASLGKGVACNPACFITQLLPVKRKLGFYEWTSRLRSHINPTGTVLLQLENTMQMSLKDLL
aGlu spleen mod: qHTS Assay for Inhibitors and Activators of Human alpha-Glucosidase From Spleen Homogenate. AID 2112, 2009. actives 0.006% (n = 240,000). Lysosomal alpha-glucosidase (Homo sapiens), P10253. human spleen homogenate, 4-MU-alpha-glucoside fluorescence. Potency, µM (highest dose often 79.9 µM), for the others: top-dose activity change, negative = inhibition, actives largely listed as inhibitors;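 note: potency is the fitted concentration of half-maximal effect; 0% = enzyme with vehicle and -100% = no enzyme basal signal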
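Human spleen homogenate (1 ug) incubated with compounds and 1 mM 4-methylumbelliferyl-alpha-D-glucopyranoside in pH 5.0 citrate/phosphate buffer, 37 C, 40 min. Stopped at pH 10; 4-MU fluorescence (Ex 365/Em 440 nm); AC50 by Hill fit.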
GLA spleen mod: qHTS Assay for Inhibitors and Activators of Human alpha-Galactosidase From Spleen Homogenate; human spleen homogenate, 4MU-alpha-Gal fluorescence, 40 min; Alpha-galactosidase A (Homo sapiens), P06280; actives 0.008% (n = 240,000); Potency, µM (titrated, usually from 80 µM), without a hit: top-dose activity change, negative = inhibition, usual class: inhibitors; AID 2107, 2009;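 note: potency is the fitted concentration of half-maximal effect; 0% = enzyme with vehicle and -100% = no enzyme basal signal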
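Human spleen homogenate (1 ug) as enzyme source, 4-methylumbelliferyl-alpha-D-galactopyranoside 1 mM final, citrate/phosphate pH 5.0 with 0.01% Tween-20. Compounds 40 min at 37C, NaOH/glycine stop; fluorescence Ex 365/Em 440, Hill-fit AC50.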
* hit, by the source's call; [ ] = remark or other dose. Calls come from the whole dose curve; as a rule, active = well fitted curve in the direction sought with a large enough effect; inconclusive = small, poorly fitted or top-dose-only effect, or another doubt; inactive = no such curve, though single readings can be large; an effect the other way counts as inactive or inconclusive.

CC(C)C(C)NC(=O)CSc1nc2scc(-c3ccco3)c2c(=O)n1-c1ccccc1 (configuration not stated) was read as GAA inhib -9.4%, N370S GC mod 1.12µM*, GAA glycogen 9.3%, GLA inh pH 4.5 -1.0, aGlu spleen mod -18.8% and GLA spleen mod -3.8%.
`Cc1[nH]n(-c2ccc(Cl)c(Cl)c2)c(=O)c1CCO` gave GAA inhib -4.9%, N370S GC mod -3.6%, GAA glycogen 22.4µM*, GLA inh pH 4.5 2.2, aGlu spleen mod -4.0% and GLA spleen mod -4.8%.
Screening Cc1ccc(C(=O)Nc2ccc3c(c2)OCO3)o1 returned GAA inhib -13.5%, N370S GC mod 3.2%, GAA glycogen 2.4%, GLA inh pH 4.5 -0.5, aGlu spleen mod -3.6% and GLA spleen mod -5.8%.
Screening C/C=C\C1=CCCC1Nc1ncnc2ccc(-c3c(C)noc3C)cc12 (configuration not stated) returned N370S GC mod -6.1%, aGlu spleen mod -1.5% and GLA spleen mod -1.1%.
Screening COc1cccc([C@@H]2Oc3ccc(Br)cc3C(=O)[C@H]2OC(=O)NS(=O)(=O)c2ccc(C)cc2)c1 returned N370S GC mod -15.8%, GLA inh pH 4.5 -7.0, aGlu spleen mod -7.3% and GLA spleen mod -5.9%.
CCOC(=O)C1=C(c2ccccc2)Nc2c(c(=O)n(C)c(=O)n2C)C1c1ccc(O)c(OC)c1 (configuration not stated) was read as GAA inhib -0.6%, N370S GC mod -9.9%, GAA glycogen 31.6µM*, GLA inh pH 4.5 -16.2, aGlu spleen mod 1.0% and GLA spleen mod 5.8%.
For CCN(C(=O)CN1CCN(c2ccccc2O)CC1)c1c(N)n(Cc2ccccc2)c(=O)[nH]c1=O the results were GAA inhib -5.8%, N370S GC mod 16.0%, GAA glycogen 9.92µM*, GLA inh pH 4.5 2.1, aGlu spleen mod 2.2% and GLA spleen mod -1.6%.
For O=C(NCc1ccccc1)c1ccc(Cn2c(=O)c3cccn3c3cccnc32)cc1 the results were GAA glycogen -6.2%[76.3 µM].
Screening CCOc1ccc(N(CC(=O)Nc2cccc(C)c2C)S(=O)(=O)c2c(C)[nH]c(=O)[nH]c2=O)cc1 returned N370S GC mod 11.2µM*, GAA glycogen 4.5%, GLA inh pH 4.5 -1.2, aGlu spleen mod -7.8% and GLA spleen mod 7.5%.
For Cc1ccc(C(O)(C(=O)NNc2ccccn2)c2ccc(C)cc2)cc1 the results were GAA inhib -10.9%, N370S GC mod -3.9%, GAA glycogen 5.01µM*, GLA inh pH 4.5 -8.3, aGlu spleen mod -6.0% and GLA spleen mod 6.3%.
`CCOC(=O)c1ccc(NC(=O)c2ccc3c(c2)NC(=O)c2ccccc2S3)cc1` gave GAA glycogen 10.1%[76.3 µM].
For CCOc1ccc(NC(=S)NNC(=S)Nc2cccc(C(F)(F)F)c2)cc1 the results were GAA inhib -0.1%, N370S GC mod -3.2%, GAA glycogen inconclusive, GLA inh pH 4.5 -4.9, aGlu spleen mod -1.5% and GLA spleen mod 1.1%.
Screening O=C(NNc1nc2c(F)cccc2s1)C1COc2ccccc2O1 (configuration not stated) returned GAA inhib -16.7%, N370S GC mod 3.6%, GAA glycogen 4.43µM*, GLA inh pH 4.5 4.5, aGlu spleen mod -2.3% and GLA spleen mod -8.6%.
`CN(C(=O)CSc1cn(CC(=O)N2CCCCCC2)c2ccccc12)c1ccccc1` gave GAA glycogen -6.5%[76.3 µM].
CCOC(=O)C1CCCN(C(=O)Cn2ncc3c4ccccc4n(Cc4ccc(F)cc4)c3c2=O)C1 (configuration not stated) was read as GAA glycogen -14.7%[76.3 µM].
`COC(=O)c1cc(NCc2ccccc2F)ccc1N1CCOCC1` gave GAA inhib -1.4%, N370S GC mod 3.5%, GAA glycogen inconclusive, GLA inh pH 4.5 -9.7, aGlu spleen mod 6.4% and GLA spleen mod 5.4%.
